SMILES strings stand for the structures. ± gives the standard deviation of the averaged measurements.

In the experiment the test system is AEK1 (Tb927.3.2440). Put plainly: percent reduction in TR-FRET probe signal relative to DMSO control; higher = stronger displacement of ATP-site probe (binding). The following applies: 1 µM; incubation time 1 h. For orientation: In TR-FRET formats the signal depends on donor and acceptor labels being close together.
On to `COc1ccc(-c2ccc3c(N4CCOC[C@@H]4C)nc(N4CCOC[C@@H]4C)nc3n2)cc1CO`, for which the “percent reduction in TR-FRET probe signal” value (from here on “percent reduction”) was -7.43 ± 5.2%.

On to `Cc1cn(-c2cc(NC(=O)c3ccc(C)c(Nc4nccc(-c5cccnc5)n4)c3)cc(C(F)(F)F)c2)cn1` [Nilotinib (AMN-107)], for which the “percent reduction” value was determined as 17.5 ± 28%.

Take `Oc1cccc(-c2nc(N3CCOCC3)c3oc4ncccc4c3n2)c1`: the “percent reduction” value is -5.8 ± 6.4%.

In the case of `Nc1nc(N)c(N=O)c(OCC2CCCCC2)n1`, the “percent reduction” value was -2.92 ± 9%.

The values above are taken from the supplement of paper PMC10720658.
